Measured values reported in PubChem BioAssay (Tox21).
Values joined by “and” are separate entries in the source; they are usually repeats but may differ in a detail not shown here. Equal values may be shown once. Inconclusive results are not listed. Where a call stands in place of a potency, no number is given. Some compounds were tested as several samples or in several runs, with calls that do not always agree. Active and inactive are the calls of the source. Calls follow the shape of the full dose curve.

assay: qHTS assay for small molecule agonists of the antioxidant response element (ARE) signaling pathway - cell viability counter screen (AID 743203); details: ARE-bla HepG2 viability, CellTiter-Glo luminescence, 16 h; series mostly up to 73.3 µM; also: nearly all actives have a fitted effect of over 55% in size
Description: National Center for Advancing Translational Sciences [NCATS]
NIH Chemical Genomics Center [NCGC]
U.S. Environmental Protection Agency [EPA]
National Institutes of Environmental Health Sciences [NIEHS]
National Toxicology Program [NTP]
U.S. Food and Drug Administration [FDA]
Oxidative stress has been implicated in the pathogenesis of a variety of diseases ranging from cancer to neurodegeneration. The antioxidant response element (ARE) signaling pathway plays an important role in the amelioration of oxidative stress. The CellSensor ARE-bla HepG2 cell line (Invitrogen) can be used for analyzing the Nrf2/antioxidant response signaling pathway. Nrf2 (NF-E2-related factor 2) and Nrf1 are transcription factors that bind to AREs and activate these genes. The CellSensor ARE-bla Hep G2 cell line contains a beta-lactamase reporter gene under control of the Antioxidant Response Element (ARE) stably integrated into HepG2 cells. The activation of the report gene under culture conditions can be detected by fluorescence intensity. This cell line has been used to screen the Tox21 10K compound library to identify agonists that induce oxidative stress. The cytotoxicity of the Tox21 compound library against the ARE-bla cell line was tested in parallel by measuring the cell viability using CellTiter-Glo assay (Promega, Madison, WI) in the same wells.
Tox21 Assay Protocol Summary:
ARE-bla HepG2 cells were dispensed at 2,000 cells/5 ul/well in 1536-well white wall/solid bottom plates using a Multidrop Combi (ThermoFisher Scientific, Waltham, MA) dispenser. After the assay plates were incubated at 37C/5% CO2 for 5 hrs, 23 nL of compounds dissolved in DMSO, positive controls or DMSO only was transferred to the assay plate by a pintool work station (Kalypsys, San Diego, CA). The plates were incubated at 37C/5% CO2 for 16 hrs, followed by addition of 4 ul/well of CellTiter-Glo reagent into the assay plates using a Flying Reagent Dispenser (Aurora Discovery, San Diego, CA). After 30 min incubation at room temperature, the luminescence intensity in the assay plates was measured using a ViewLux (PerkinElmer, Shelton, CT) plate reader.
Potency is read from the fitted curve at half-maximal effect.

Question: With O=C(CCl)c1ccc(Cl)cc1Cl as the compound, how does the Potency read?
Answer: The Potency was “inactive and 26.6 µM (active)”.

Question: Which Potency does the source give for CS/C(C)=N/OC(=O)N(C)SN(C)C(=O)O/N=C(\C)SC here?
Answer: Its Potency is “inactive”.

Question: For BrCCCCBr, which Potency is on record?
Answer: Its Potency is “inactive”.

Question: Which Potency does the source give for O=C(OC1CCCCC1)c1ccccc1C(=O)OC1CCCCC1 here?
Answer: Its Potency is “inactive”.

Question: Which Potency does the source give for O=C(O)C(F)(F)C(F)(F)C(F)(F)C(F)(F)C(F)(F)C(F)(F)C(F)(F)C(F)(F)C(F)(F)F here?
Answer: The Potency was “inactive”.

Question: With CC(=O)[C@H]1CC[C@H]2[C@@H]3CC[C@H]4C[C@](C)(O)CC[C@]4(C)[C@H]3CC[C@]12C as the compound, how does the Potency read?
Answer: Its Potency is “inactive”.

Question: Which Potency does the source give for IC(I)=C(I)I here?
Answer: Its Potency is 6.11 µM (active).

Question: For Cn1cc[n+](C)c1 (tested in a mixture with another compound), which Potency is on record?
Answer: Its Potency is “inactive”.

Question: With CNP(=O)(OC)Oc1ccc(C(C)(C)C)cc1Cl (stereo not given) as the compound, how does the Potency read?
Answer: The Potency was “inactive”.

Question: Which Potency does the source give for CN(N=O)c1ccc([N+](=O)[O-])cc1 here?
Answer: The Potency was “inactive”.

Question: Which Potency does the source give for ClCC(Br)CBr (stereo not given) here?
Answer: Its Potency is “inactive”.

Question: With Clc1cc(C(Cl)(Cl)Cl)cnc1Cl as the compound, how does the Potency read?
Answer: Its Potency is 61.1 µM (active).

Question: Which Potency does the source give for CC(=O)CCC(C)=O here?
Answer: Its Potency is “inactive”.

Question: With O=C(CBr)c1ccccc1 as the compound, how does the Potency read?
Answer: Its Potency is “inactive”.

Question: For CCOc1nc(F)cc2nc(S(=O)(=O)Nc3c(Cl)cccc3Cl)nn12, which Potency is on record?
Answer: The Potency was “inactive”.

Question: For CN1C[C@H](CNC(=O)OCc2ccccc2)C[C@@H]2c3cccc4c3c(cn4C)C[C@H]21, which Potency is on record?
Answer: Its Potency is 33.5 µM (active).

Question: Which Potency does the source give for Nc1nc(=S)[nH][nH]1 here?
Answer: Its Potency is “inactive”.

Question: Which Potency does the source give for CC(Cl)C(C)Cl (stereo not given) here?
Answer: Its Potency is “inactive”.

Question: With O=NN1CCCCCC1 as the compound, how does the Potency read?
Answer: Its Potency is “inactive”.

Question: Which Potency does the source give for Nc1ccc([N+](=O)[O-])cc1[N+](=O)[O-] here?
Answer: The Potency was “inactive”.

Question: Which Potency does the source give for Cc1ccc2ccccc2c1 here?
Answer: The Potency was “inactive”.

Question: For CCCN(CCCl)c1c([N+](=O)[O-])cc(C(F)(F)F)cc1[N+](=O)[O-], which Potency is on record?
Answer: The Potency was “inactive”.

Question: With CCc1ccc(C(=O)NN(C(=O)c2cc(C)cc(C)c2)C(C)(C)C)cc1 as the compound, how does the Potency read?
Answer: The Potency was “inactive”.

Question: For CCCCCCCCOC(=O)c1ccc(C(=O)OCCCCCCCC)c(C(=O)OCCCCCCCC)c1, which Potency is on record?
Answer: Its Potency is “inactive”.

Question: Which Potency does the source give for CC(C)(OO)c1ccccc1 here?
Answer: The Potency was 61.1 µM (active).

Question: With NC(=O)CI as the compound, how does the Potency read?
Answer: The Potency was “inactive”.

Question: Which Potency does the source give for O=C(Nc1ccccc1)Nc1cnns1 here?
Answer: The Potency was “inactive”.

Question: With Brc1ccccc1 as the compound, how does the Potency read?
Answer: The Potency was “inactive”.

Question: Which Potency does the source give for II here?
Answer: Its Potency is “inactive”.

Question: With O=C1c2ccccc2C(=O)C1C(=O)C(c1ccccc1)c1ccccc1 as the compound, how does the Potency read?
Answer: The Potency was “inactive”.

Question: Which Potency does the source give for Cc1ccc(N)cc1C here?
Answer: Its Potency is “inactive”.

Question: With N#CCc1ccccc1 as the compound, how does the Potency read?
Answer: Its Potency is “inactive”.

Question: With Oc1ccc(Cl)c(Cl)c1Cl as the compound, how does the Potency read?
Answer: The Potency was “inactive”.

Question: For CCOS(C)(=O)=O, which Potency is on record?
Answer: Its Potency is “inactive”.

Question: Which Potency does the source give for ClC=C(Cl)Cl here?
Answer: The Potency was “inactive”.

Question: With O=C1C(Cl)C(CCl)CN1c1cccc(C(F)(F)F)c1 (stereo not given) as the compound, how does the Potency read?
Answer: Its Potency is “inactive”.

Question: With C=C(C#N)CCC#N as the compound, how does the Potency read?
Answer: The Potency was “inactive”.

Question: Which Potency does the source give for COc1cc(Cl)c(OC)cc1Cl here?
Answer: The Potency was “inactive”.

Question: For CC/C(=N\OC/C=C/Cl)C1=C(O)CC(C2CCOCC2)CC1=O (stereo not given), which Potency is on record?
Answer: The Potency was “inactive”.

Question: With COc1nn(CSP(=S)(OC)OC)c(=O)s1 as the compound, how does the Potency read?
Answer: The Potency was “inactive”.
